Experimental data published in the supplement of paper PMC10849652.
Targets with a hit are over-represented here; the source holds about 8,800 in all. About 0.5% of all pairs of compound and target were hits.

What was measured:
Test in all cases: log2 fold change, soluble protein after heating vs DMSO (PISA); higher = thermal stabilisation; K562 lysate, 10 uM; active = over 0.2 and 3.5 SD of the protein, either way, in both replicates (recomputed)
[1] = compound: C1=CC=C(C=C1)[C@H](COC2=CC3=C(C=C2)NC(=O)N3)NC(=O)C4=CC=CN(C4=O)CC5=CC(=C(C=C5)F)F
Outline: (§1)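 K562 pellets were dounce-homogenised in PBS pH 7.4 containing 1 mM MgCl2, and the crude extract, at 1 mg/mL protein, was exposed to 10 μM compound for 30 min. Aliquots were heated for 3 min across 48°C-58°C, pooled, brought to 0.5% NP-40 at 4°C and spun at 21,000xg for 90 min, with the supernatant taken as soluble protein. TMTpro 16plex LC-MS/MS with equalised channel sums quantified that protein. Values are log-two fold changes in thermal stability relative to solvent controls, taken from duplicates.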

[2] = compound: CC1=C(SC2=C1C(=N[C@H](C3=NN=C(N32)C)CC(=O)N)C4=CC=C(C=C4)Cl)C
Outline: as §1

[3] = compound: CC1=C2C(=CC=C1)N=C(N(C2=O)C3=CC=CC=C3C)CN4C=NC5=C(N=CN=C54)N
Outline: as §1

[4] = compound: Cc1sc2c(c1C)C(c1ccc(Cl)cc1)=N[C@@H](CC(=O)OC(C)(C)C)c1nnc(C)n1-2
Outline: as §1

[5] = compound: c1ccc([C@@H]2C[C@H]2NC2CCNCC2)cc1
Outline: as §1

Measured: log2 fold change

MSH2 (UniProt P43246)
Sequence of UniProt P43246 (P43246 whole entry, looked up): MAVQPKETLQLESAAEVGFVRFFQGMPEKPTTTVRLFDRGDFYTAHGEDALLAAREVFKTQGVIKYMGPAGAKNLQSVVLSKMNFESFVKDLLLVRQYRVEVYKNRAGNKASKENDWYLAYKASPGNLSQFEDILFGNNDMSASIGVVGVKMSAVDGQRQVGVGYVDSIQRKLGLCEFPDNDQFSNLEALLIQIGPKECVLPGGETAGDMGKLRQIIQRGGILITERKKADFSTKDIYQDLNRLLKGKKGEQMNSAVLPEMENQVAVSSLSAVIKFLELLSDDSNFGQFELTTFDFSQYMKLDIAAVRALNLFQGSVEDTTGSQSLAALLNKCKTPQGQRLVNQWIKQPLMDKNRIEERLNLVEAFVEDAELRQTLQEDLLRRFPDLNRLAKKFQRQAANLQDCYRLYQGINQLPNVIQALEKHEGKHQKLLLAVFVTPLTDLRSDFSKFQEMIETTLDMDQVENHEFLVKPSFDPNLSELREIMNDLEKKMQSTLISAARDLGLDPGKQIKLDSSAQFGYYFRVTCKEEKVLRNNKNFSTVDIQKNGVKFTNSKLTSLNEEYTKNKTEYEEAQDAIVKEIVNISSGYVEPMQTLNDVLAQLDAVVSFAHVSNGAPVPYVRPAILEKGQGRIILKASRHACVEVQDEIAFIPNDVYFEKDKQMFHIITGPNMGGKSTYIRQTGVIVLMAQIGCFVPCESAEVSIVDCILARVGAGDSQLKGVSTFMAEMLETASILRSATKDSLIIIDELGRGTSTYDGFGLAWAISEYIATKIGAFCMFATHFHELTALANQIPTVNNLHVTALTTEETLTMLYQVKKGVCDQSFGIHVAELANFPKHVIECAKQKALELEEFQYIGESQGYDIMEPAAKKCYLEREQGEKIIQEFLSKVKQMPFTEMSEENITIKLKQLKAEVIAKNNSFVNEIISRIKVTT
inactive: [1] 0.018 | [2] -0.006 | [3] 0.028 | [4] 0.001 | [5] 0.065

PAXBP1 (UniProt Q9Y5B6)
inactive: [1] -0.004 | [2] -0.026 | [3] 0.026 | [4] 0.057 | [5] 0.001

ORC3 isoform 2 (UniProt Q9UBD5)
inactive: [1] 0.005 | [2] -0.031 | [3] 0.014 | [4] 0.021 | [5] 0.047

NUP160 (UniProt Q12769)
inactive: [1] -0.021 | [2] -0.027 | [3] 0.012 | [4] -0.04 | [5] 0.01

NCAPH2 (UniProt Q6IBW4)
Sequence of UniProt Q6IBW4 (Q6IBW4 whole entry, looked up): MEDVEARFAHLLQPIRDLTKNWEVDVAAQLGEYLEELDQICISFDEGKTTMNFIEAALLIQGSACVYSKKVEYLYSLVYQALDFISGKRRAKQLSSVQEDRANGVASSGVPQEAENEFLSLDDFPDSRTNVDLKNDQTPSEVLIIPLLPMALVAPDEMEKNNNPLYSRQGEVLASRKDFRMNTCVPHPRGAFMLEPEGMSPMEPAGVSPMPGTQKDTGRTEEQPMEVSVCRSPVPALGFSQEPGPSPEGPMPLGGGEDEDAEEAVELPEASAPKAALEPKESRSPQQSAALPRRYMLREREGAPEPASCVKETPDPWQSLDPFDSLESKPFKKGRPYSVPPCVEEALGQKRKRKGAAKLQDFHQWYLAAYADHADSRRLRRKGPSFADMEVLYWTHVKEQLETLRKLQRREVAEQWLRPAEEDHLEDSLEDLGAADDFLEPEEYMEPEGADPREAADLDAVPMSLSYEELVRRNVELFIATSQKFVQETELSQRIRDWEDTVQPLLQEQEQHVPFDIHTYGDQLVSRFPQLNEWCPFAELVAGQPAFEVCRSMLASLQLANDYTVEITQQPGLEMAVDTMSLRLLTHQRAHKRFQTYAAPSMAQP
inactive: [1] 0.027 | [2] -0.001 | [3] 0.035 | [4] -0.005 | [5] 0.024

NCOR1 (UniProt O75376)
Sequence of UniProt O75376 (O75376 whole entry, looked up): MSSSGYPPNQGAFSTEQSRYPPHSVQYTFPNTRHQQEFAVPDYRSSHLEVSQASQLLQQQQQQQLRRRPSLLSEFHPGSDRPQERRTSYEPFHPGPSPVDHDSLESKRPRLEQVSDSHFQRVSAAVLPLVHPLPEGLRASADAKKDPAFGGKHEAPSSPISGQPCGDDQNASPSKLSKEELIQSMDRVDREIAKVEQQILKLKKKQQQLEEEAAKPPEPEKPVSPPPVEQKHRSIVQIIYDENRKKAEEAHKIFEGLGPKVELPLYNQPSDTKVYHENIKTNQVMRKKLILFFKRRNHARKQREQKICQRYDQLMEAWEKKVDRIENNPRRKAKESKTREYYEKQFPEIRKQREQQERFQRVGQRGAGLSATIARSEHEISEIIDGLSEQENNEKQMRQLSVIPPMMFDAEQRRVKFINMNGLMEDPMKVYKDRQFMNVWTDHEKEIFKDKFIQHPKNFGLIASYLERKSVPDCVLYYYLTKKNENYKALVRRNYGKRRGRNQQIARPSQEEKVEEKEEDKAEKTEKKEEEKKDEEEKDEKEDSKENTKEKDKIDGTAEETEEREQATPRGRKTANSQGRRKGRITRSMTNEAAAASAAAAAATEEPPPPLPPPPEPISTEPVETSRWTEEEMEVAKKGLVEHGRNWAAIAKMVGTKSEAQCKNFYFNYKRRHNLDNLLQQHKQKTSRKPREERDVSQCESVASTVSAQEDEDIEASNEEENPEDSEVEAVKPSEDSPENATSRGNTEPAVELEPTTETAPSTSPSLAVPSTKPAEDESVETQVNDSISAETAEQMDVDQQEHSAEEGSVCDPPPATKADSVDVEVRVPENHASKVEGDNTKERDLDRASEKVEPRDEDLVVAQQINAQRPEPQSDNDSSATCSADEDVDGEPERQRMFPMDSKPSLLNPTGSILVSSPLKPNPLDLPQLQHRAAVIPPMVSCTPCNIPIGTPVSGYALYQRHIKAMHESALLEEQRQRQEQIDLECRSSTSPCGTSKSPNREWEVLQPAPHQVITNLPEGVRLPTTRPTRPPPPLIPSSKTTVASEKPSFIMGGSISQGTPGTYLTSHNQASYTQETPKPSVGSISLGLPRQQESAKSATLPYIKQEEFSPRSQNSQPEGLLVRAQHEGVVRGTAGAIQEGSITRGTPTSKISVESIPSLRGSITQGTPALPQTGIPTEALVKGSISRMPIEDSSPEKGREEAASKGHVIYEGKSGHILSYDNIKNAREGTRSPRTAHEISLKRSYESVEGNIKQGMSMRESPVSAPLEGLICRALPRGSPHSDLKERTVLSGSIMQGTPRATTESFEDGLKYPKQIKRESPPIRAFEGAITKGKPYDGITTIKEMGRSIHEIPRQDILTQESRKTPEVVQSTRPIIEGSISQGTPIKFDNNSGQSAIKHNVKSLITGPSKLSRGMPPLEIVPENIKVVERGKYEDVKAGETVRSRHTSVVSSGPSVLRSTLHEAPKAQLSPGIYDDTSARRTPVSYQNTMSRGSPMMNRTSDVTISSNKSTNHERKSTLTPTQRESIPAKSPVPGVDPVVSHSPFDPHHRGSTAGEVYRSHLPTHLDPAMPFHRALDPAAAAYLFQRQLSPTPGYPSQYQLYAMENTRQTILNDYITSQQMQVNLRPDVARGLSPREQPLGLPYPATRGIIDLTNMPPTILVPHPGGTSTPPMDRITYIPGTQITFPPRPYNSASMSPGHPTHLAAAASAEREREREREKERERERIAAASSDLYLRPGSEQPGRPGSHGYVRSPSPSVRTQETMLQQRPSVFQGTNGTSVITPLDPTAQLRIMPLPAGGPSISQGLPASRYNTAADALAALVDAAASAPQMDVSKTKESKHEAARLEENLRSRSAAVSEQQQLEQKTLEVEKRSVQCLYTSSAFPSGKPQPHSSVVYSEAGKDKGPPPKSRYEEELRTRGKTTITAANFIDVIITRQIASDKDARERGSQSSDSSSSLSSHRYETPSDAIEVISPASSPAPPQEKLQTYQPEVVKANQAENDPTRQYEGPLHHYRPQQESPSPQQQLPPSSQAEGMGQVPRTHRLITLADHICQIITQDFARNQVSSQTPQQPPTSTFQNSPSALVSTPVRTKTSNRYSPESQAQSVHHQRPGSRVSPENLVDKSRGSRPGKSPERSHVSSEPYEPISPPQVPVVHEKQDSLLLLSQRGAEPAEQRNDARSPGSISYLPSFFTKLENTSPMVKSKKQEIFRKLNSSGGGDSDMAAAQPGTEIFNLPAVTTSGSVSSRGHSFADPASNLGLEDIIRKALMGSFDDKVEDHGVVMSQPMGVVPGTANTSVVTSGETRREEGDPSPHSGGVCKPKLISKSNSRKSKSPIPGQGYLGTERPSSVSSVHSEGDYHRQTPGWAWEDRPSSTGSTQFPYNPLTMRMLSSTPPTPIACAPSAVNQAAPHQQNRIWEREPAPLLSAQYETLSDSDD
inactive: [1] -0.009 | [2] 0.002 | [3] 0.035 | [4] 0.015 | [5] 0.001

PAK4 (UniProt O96013)
Sequence of UniProt O96013 (O96013 whole entry, looked up): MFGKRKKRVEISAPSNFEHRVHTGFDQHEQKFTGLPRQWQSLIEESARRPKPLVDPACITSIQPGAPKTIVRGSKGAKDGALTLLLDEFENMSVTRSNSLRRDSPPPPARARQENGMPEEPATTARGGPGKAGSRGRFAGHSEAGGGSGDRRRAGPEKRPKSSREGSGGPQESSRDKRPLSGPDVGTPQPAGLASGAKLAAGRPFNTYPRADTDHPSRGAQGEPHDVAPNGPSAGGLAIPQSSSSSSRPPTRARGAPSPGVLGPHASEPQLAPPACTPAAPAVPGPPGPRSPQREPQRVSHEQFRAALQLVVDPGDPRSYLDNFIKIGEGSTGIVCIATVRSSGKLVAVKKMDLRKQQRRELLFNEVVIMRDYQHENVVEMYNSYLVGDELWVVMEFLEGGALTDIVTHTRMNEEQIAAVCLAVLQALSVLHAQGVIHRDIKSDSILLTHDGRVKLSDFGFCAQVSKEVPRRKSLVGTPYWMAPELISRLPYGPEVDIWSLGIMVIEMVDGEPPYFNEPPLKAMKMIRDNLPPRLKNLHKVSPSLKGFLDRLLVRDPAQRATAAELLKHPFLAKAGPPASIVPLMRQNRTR
inactive: [1] -0.06 | [2] -0.03 | [3] -0.018 | [4] -0.021 | [5] -0.14

NDUFA4 (UniProt O00483)
Sequence of UniProt O00483 (O00483 whole entry, looked up): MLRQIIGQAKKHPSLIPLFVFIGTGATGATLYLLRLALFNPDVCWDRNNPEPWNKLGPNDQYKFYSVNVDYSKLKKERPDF
inactive: [1] -0.019 | [2] -0.048 | [3] -0.063 | [4] 0.035 | [5] 0.287

NFATC2IP (UniProt Q8NCF5)
Sequence of UniProt Q8NCF5 (Q8NCF5 whole entry, looked up): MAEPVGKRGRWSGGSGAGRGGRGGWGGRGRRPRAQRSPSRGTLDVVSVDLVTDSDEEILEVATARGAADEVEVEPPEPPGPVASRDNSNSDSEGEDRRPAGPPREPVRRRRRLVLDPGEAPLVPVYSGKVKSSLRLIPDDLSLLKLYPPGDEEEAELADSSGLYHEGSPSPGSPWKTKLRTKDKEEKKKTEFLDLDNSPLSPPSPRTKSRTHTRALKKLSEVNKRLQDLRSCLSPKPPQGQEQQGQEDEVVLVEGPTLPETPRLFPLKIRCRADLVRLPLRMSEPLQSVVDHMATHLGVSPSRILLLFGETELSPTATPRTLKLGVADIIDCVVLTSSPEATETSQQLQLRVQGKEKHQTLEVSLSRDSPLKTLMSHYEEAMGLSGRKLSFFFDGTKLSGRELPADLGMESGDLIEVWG
inactive: [1] 0.012 | [2] -0.01 | [3] 0.009 | [4] 0.138 | [5] 0.049
